From PubChem BioAssay
This is a sample that favours compounds with a hit; in the whole collection about 2.1% have one here.
TDP43 rescue: inhibitors of TDP-43 toxicity in yeast; hit rate 1.8% among 410,000; Potency, µM (series often up to 46.1 µM), actives largely listed as activators; TDP-43 expressing yeast growth rescue, BacTiter-Glo, 24 h; AID 652104; further: nearly all actives have a fitted effect of over 50% in size
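Luminescence from BacTiter-Glo reports growth of TDP-43-expressing yeast after 24 hr at 30 deg C with compound. Cells were raffinose-pregrown to mid-log, then seeded in galactose medium at OD600=0.02.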
Abeta rescue: compounds reversing amyloid beta toxicity in yeast; yeast expressing A-beta42, growth rescue, OD600, 48 h; response scale: 0% DMSO, 100% iron-clioquinol control; Potency, µM (highest dose often 46.1 µM), actives largely listed as activators; hit rate 0.063% among 410,000; further: nearly all actives have a fitted effect of over 55% in size
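Yeast A-beta toxicity model in growth medium with pinned compounds, 48 h at 30 C; growth read as absorbance at 600 nm. Normalized to FeCl3/clioquinol equimolar mix (positive) and DMSO (negative).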
aSyn yeast inh: inhibitors of alpha-synuclein toxicity in yeast; Yeast expressing alpha-synuclein, growth rescue, BacTiter-Glo, 24 h; Potency, µM (titrated, usually from 46.1 µM), most hits filed as activators; hit rate 0.14% among 370,000; further: nearly all actives have a fitted effect of over 65% in size
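Galactose-induced alpha-syn yeast (OD600=0.02, raffinose-pregrown) + pinned cpd, 24 hr, 30 deg C; growth by BacTiter-Glo luminescence. Growth restoration scores as activation.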
FUS suppressor: FUS proteinopathy suppression in yeast | S. cerevisiae FUS-expressing, growth rescue, OD600, 24 h | Potency, µM (doses to about 76.6 µM), actives largely listed as activators | hit rate 0.24% among 390,000 | AID 1347120; further: nearly all actives have a fitted effect of over 55% in size
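Cultures pregrown in 2.5% raffinose medium are shifted to minimal medium containing 2% galactose to express toxic FUS. Compounds are tested at several concentrations. After 24hr at 30C, growth is quantified at 600 nm absorbance.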
Hits are given with their value; n = inactive; u = inconclusive; x = no result given; ! = a repeat was not active; [ ] = dose if it differs, or a comment. The call rests on the fitted dose curve; in most records, active means well fitted curve in the direction sought with a large enough effect; inconclusive means small, poorly fitted or top-dose-only effect, or another doubt; inactive means no such curve, though single readings can be large; an effect the other way counts as inactive or inconclusive.

SMILES	TDP43 rescue	Abeta rescue	aSyn yeast inh	FUS suppressor
O=C(O)CN1C(=O)/C(=C/C=C/c2ccccc2)SC1=S	n	n	n	n
CN(C)[C@@H]1CCN(c2ccc3c(c2)O[C@@H]2CCN(C2)S3(=O)=O)C1	x	x	x	n
COc1ccc(-c2ccc(C(=O)NCc3ccc(N(C)C)cc3)c3occc23)c(C)c1	18µM	n	n	n
COc1cc(-c2c(NC(=O)c3ccco3)oc3c(C)cccc3c2=O)cc(OC)c1OC	n	n	n	n
CCOC(=O)Cc1nc(N2CCCN(C(C)=O)CC2)c2c(C)c(C(=O)OCC)sc2n1	x	x	x	n
CC1C(=O)N(Cc2cn(CCC3OCCO3)nn2)CCS(=O)(=O)N1Cc1ccc(-c2ccc(Cl)cc2)cc1 (configuration not stated)	28µM	n	n	u
C=CC(=O)NC1CCCCN(CC)C1=O (configuration not stated)	x	x	x	n
C=C1C=C(C)n2ncc(C(=O)Nc3ccc(C)cn3)c2N1	x	x	n	x
C/C(=N/Nc1ncc(Br)cn1)c1ccc(Br)cc1	28µM	n	n	n
CN(C(=O)COC(=O)c1ccccc1OCC(=O)Nc1ccc(Br)cc1)c1ccccc1	x	x	n	x
CCc1cccc(C)c1NC(=O)Cn1ccn(Cc2ccc(Cl)cc2)c(=O)c1=O	n	n	x	n
CC1(C(=O)NCc2ccc(F)c(F)c2)Cc2c(-c3cccc(C(F)(F)F)c3)ccnc2O1 (configuration not stated)	n	n	u	n
COc1ccc(Cn2cc(CN3CC=CS3(=O)=O)nn2)cc1	x	x	x	n
CC(C)Cn1cnc2c(SCc3ccccc3F)nc(N)nc21	u	n	n	x
CCCC1CCC2(CCCN2CCOC(=O)Nc2ccc(F)cc2)CC1 (configuration not stated)	x	x	x	n
Cc1ccc(C)c(Cn2cnc3ccccc3c2=O)c1	n	n	x	n
CCOc1cc(OCC)cc(C(=O)NC(=S)Nc2cccc(C(F)(F)F)c2)c1	n	n	n	x
Cc1nc(CS(=O)(=O)c2ccc(Cl)cc2)cc(Sc2ccccc2Cl)n1	35µM	n	n	n
COC(=O)Cn1nc(-c2ccccc2)c2cccc(C(F)(F)F)c21	x	x	x	n
COc1ccc(CNCc2cccc(OC)c2OC)cc1Br	n	n	n	n
CCCn1nc(NS(C)(=O)=O)c2cc3cccc(C)c3nc21	35µM	n	n	u
O=C(OCC#CCSc1nnc(-c2cccc3ccccc23)o1)c1cc(F)c(F)c(F)c1	x	x	x	n
CCc1ccccc1N1CC(c2nnc(NC(=O)c3ccco3)s2)CC1=O (configuration not stated)	n[9.22 µM]	n	x	n
Cc1ccc(-c2noc(/C=C/c3ccccc3)n2)cc1	n	n	n	n
CCOC(=O)N1CCN(C(=O)C[C@H]2C[C@@]3(C(=O)OC)C(=C[C@H](COCc4ccccc4)O[C@@H]3C)N(Cc3ccco3)C2=O)CC1	x	x	x	n
SMILES	TDP43 rescue	Abeta rescue	aSyn yeast inh	FUS suppressor
COc1ccccc1CNC(=O)c1ccc(-c2nc(CN3CCc4ccccc43)c(C)o2)cc1	n	n	n	u
CCOc1ccc2nc(C)cc(Nc3ccccc3OCC)c2c1	n	n	x	n
COc1ccc(C/C(=N\O)c2ccc(OC)cc2)cc1	14.1µM	n	n	n
Cc1ccc(OCc2nnc(SCC(=O)Nc3ccc(S(N)(=O)=O)cc3)n2-c2ccc(Cl)cc2)cc1	x	x	x	n
COCCCNc1nc2ccccc2nc1NS(=O)(=O)c1cc(Cl)ccc1Cl	22µM	n	n	n
COc1ccc(/C(N)=N/OC(=O)c2cccs2)cc1OC	22.4µM	n	n	n
Cc1ccc(S(=O)(=O)N2[C@@H](c3ccc(F)cc3)C(C(=O)O)=CC[C@H]2c2ccc3c(c2)OCO3)cc1	17.8µM	n	n	n
CCOc1ccccc1NC(=O)Cc1coc2ccc(C)cc12	x	u	13µM	n
COc1ccc2c(c1)c(C(C)=O)c(C)n2CCc1ccc(OC)c(OC)c1	20µM	n	n	n
Cc1ccc(NP(=O)(c2ccc(N(C)C)cc2NC(=O)c2cccs2)N2CCOCC2)cc1Cl (configuration not stated)	n	n	n	3.98µM
CCn1cc2nc(SCC(=O)Nc3cc(OC)cc(OC)c3)n(Cc3ccc(Cl)cc3)c(=O)c2n1	n	n	x	22µM
CCOC(=O)C(C(=O)OCC)C(c1ccccc1)N1CCN(c2ccccc2)CC1 (configuration not stated)	13µM	n	n	n
COc1cccc(=O)c2c(C)n(C)c(C)c12	n	n	n	28µM
O=c1[nH]c2ccc(Br)cc2c(-c2ccccc2)c1N1CCOCC1	n	n	n	n
O=C(CSc1nnc(Cc2cccs2)n1-c1ccc(Cl)cc1)Nc1ccc(OCc2ccccc2)cc1	x	x	x	n
CC(=O)N1CCc2c(sc(NC(=O)CSc3ccccc3)c2-c2nc3ccccc3s2)C1	n	n	3.98µM	u
COc1cccc(Oc2cnc(N)nc2-c2ccc(OC)cc2O)c1	10µM	n	n	n
Cc1ccc2nsnc2c1S(=O)(=O)N1CCN(C(=O)C2CCCO2)CC1 (configuration not stated)	u	n	22µM	n
CN(C)S(=O)(=O)c1cccc(NC(=O)c2cc3ccccc3o2)c1	8.9µM	n	x	n
Cc1cc(Nc2cccc(Cl)c2)c2ccccc2n1	n	n	n	n
COC(=O)C1CN(CC(C)C)CCS(=O)(=O)N1Cc1ccc(Cl)cc1 (configuration not stated)	x	x	x	n
O=C(Cc1ccccc1)NC1CCCCN(Cc2ccc(Cl)cc2)C1=O (configuration not stated)	x	x	x	n
O=C(N/N=C/C=C/c1ccc([N+](=O)[O-])cc1)C1COc2ccccc2O1 (configuration not stated)	n	n	n	n
CCCC1CCC(c2ccc(/C(N)=N/O)cc2)CC1 (configuration not stated)	3.5µM	n	n	n
O=C(NCCCOc1ccc([N+](=O)[O-])cc1Cl)OCc1ccccc1	16µM	n	u	x
SMILES	TDP43 rescue	Abeta rescue	aSyn yeast inh	FUS suppressor
C/C(=N/NC(=O)c1cccnc1)c1cccc(O)c1	x	x	x	n
CCOc1ccc(C(=O)N2CCC(c3noc(-c4ccc(S(=O)(=O)N5CCCC5)cc4)n3)CC2)cc1	n	n	x	16µM
O=C1OC(c2cccc3c(F)cccc23)c2ccccc21 (configuration not stated)	20µM	n	n	n
Oc1ccc(C=NNc2ccccn2)c(O)c1	n	n	n	x
Cc1ccccc1S(=O)Cc1ccc(C(=O)N2CCN(c3cccc(C)c3C)CC2)o1 (configuration not stated)	35µM	n	x	n
COC(=O)[C@]12C[C@H](CC(=O)NCc3cccc4ccccc34)C(=O)N(Cc3ccc4c(c3)OCO4)C1=C[C@H](C(C)C)O[C@@H]2C1CC1	x	x	x	13µM
COc1ccc(NC(=O)c2cc3ccccc3o2)cc1	n	n	n	n
COc1cccc(C2=CC(=O)C[C@H](c3ccc(Cl)cc3)C2)c1	13µM	n	n	u
CC(=O)CC[C@H]1CC[C@]2(CCCN(Cc3nccn3C)C2)O1	x	x	x	n
Cc1nc2c(OCCC3CCCCC3)cccn2c1N(C)C(=O)CCC1CCCC1	35µM	n	n	n
CCCC(=O)N1CCC[C@]2(CC[C@@H](CCC(=O)OCC)O2)C1	x	x	x	n
O=C1NC(Cc2ccccc2)C(=O)N1Cc1ccccc1 (configuration not stated)	n	n	n	n
O=c1c2ccccc2nc(-c2ccccc2)n1O	n	n	n	n
COc1ccc(CC(=O)Nc2cccc(SC)c2)cc1	12.6µM	n	n	x
C#CCNC(=O)C[C@H]1C[C@@]2(C(=O)OC)C(=C[C@H](C(C)C)O[C@@H]2C2CC2)N(CCC2=CCCCC2)C1=O	x	x	x	n
O/N=C/c1ccn(-c2ccc(Br)cc2)c1	14.1µM	n	n	n
Cc1oc(C(=O)O)cc1COc1cccc2ccccc12	32µM	n	n	n
